An excerpt weighted towards active compounds, which were near 10% of everything screened.
HEK293 tox – Cytotoxic Profiling in HEK 293 Cell Line of Diverse Libraries Using Quantitative High-Throughput Screening; HEK 293 viability, ATP luminescence (CellTiter-Glo), 48-72 h; Potency, µM (doses to about 115 µM), hits mostly inhibitors; hit rate 6.6% among 94,000; AID 1345083, 2018; note: nearly all actives have a fitted effect of over 60% in size
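Cells seeded first (HEK 293, 250 cells/well), then compound added by pintool. Incubation ran 48 or 72 hr at 37 degree Celsius. CellTiter-Glo was added and luminescence imaged after 10 min at room temperature.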
GPT2 inhibitor – Primary qHTS assay for inhibitors of Glutamate pyruvate transaminase 2 (GPT2). Alanine aminotransferase 2 (Homo sapiens), Q8TD30. Recombinant GPT2, coupled pyruvate oxidase/HRP Amplex Red fluorescence. Potency, µM (titrated, usually from 57.7 µM), hits mostly inhibitors. hit rate 0.25% among 100,000. AID 1671188, 2021; note: nearly all actives have a fitted effect of over 60% in size
Target sequence (Q8TD30 whole entry, looked up): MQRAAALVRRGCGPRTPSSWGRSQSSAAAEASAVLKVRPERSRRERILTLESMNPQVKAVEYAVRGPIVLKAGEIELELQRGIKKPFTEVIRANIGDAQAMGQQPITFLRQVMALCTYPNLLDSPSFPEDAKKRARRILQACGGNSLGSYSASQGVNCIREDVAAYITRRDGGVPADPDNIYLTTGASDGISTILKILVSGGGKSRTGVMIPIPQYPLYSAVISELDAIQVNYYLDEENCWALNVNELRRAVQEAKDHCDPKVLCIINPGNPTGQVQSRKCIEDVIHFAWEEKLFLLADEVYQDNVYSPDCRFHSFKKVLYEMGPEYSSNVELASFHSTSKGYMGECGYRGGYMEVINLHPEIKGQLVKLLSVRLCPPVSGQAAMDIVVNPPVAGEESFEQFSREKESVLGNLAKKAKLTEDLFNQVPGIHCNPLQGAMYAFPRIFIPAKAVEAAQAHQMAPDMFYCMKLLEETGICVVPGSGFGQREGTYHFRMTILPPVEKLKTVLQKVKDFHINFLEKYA
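Inhibition is scored from Amplex Red fluorescence generated when pyruvate oxidase and HRP act on pyruvate released by GPT2. Reactions contain 10ng/uL enzyme, 250uM a-KG and 2mM L-alanine and run 30 min at room temperature.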
NPR1 antag – Natriuretic polypeptide receptor (hNpr1) antagonism - Primary qHTS | Potency, µM (highest dose often 46.3 µM), most hits filed as inhibitors | hit rate 1.6% among 76,000 | HEK293 hNpr1 GloSensor cGMP, ANP-stimulated luminescence | Atrial natriuretic peptide receptor 1 (Homo sapiens), P16066 | AID 1347048, 2019; calls by dose curve; note: nearly all actives have a fitted effect of over 60% in size
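HEK293 cells stably expressing human Npr1 and cGMP GloSensor pGS-40F, loaded 2 h with 2% GloSensor reagent, given compound 30 min at room temperature. Luminescence read before and 20 min after 0.1 nM hNppA.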
Luciferase inh – Firefly luciferase inhibition profiling of diverse chemical library using quantitative high-throughput screening. Luciferin 4-monooxygenase (Photinus pyralis), P08659. purified P. pyralis luciferase, luminescence, biochemical. Potency, µM (series often up to 115 µM), most hits filed as inhibitors. hit rate 2.5% among 76,000. AID 1347043, 2019; note: nearly all actives have a fitted effect of over 65% in size
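Biochemical qHTS: compound (6-point titration) added to 10uM D-luciferin plus 10uM ATP in Tris acetate pH 7.5 buffer with Mg, Tween-20 and BSA, then purified enzyme at 10nM; light output imaged.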
3T3 cytotox – Cytotoxic Profiling in NIH 3T3 Cell Line of Diverse Libraries Using Quantitative High-Throughput Screening | Potency, µM (top dose mostly 96.7 µM), actives largely listed as inhibitors | NIH 3T3 viability, CellTiter-Glo ATP luminescence, 48-72 h | hit rate 4.3% among 94,000; note: nearly all actives have a fitted effect of over 55% in size
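Mouse fibroblast NIH 3T3 cells, 400 per well, received compound via pintool and were incubated for 48 or 72 hr prior to CellTiter-Glo ATP luminescence measurement.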
Numbers stand for hits; ! = repeats disagree. Unless noted, calls come from the whole dose curve; as a rule, active = well fitted curve in the direction sought with a large enough effect; inconclusive = small, poorly fitted or top-dose-only effect, or another doubt; inactive = no such curve, though single readings can be large; an effect the other way counts as inactive or inconclusive.

O=C(c1cccnc1)N1CC(Oc2ccc(-c3noc(-c4ccccc4)n3)cc2)C1 was read as HEK293 tox inconclusive, GPT2 inhibitor inactive, NPR1 antag 11µM, Luciferase inh inconclusive and 3T3 cytotox inactive.
`C=CCOc1c(OC)ccc2c1CN(CC1CC1)C(=O)CCN2CC(O)COc1ccc(OC)cc1` (stereo not drawn) gave HEK293 tox 40µM and 3T3 cytotox inconclusive.
`Fc1ccc(-c2cc(-c3cn[nH]c3)c3cncn3c2)cc1` gave HEK293 tox inconclusive, GPT2 inhibitor inactive, NPR1 antag inactive, Luciferase inh inactive and 3T3 cytotox 45µM.
Screening O=C1NCCCCCCN(Cc2ccncc2)[C@@H]2CN(Cc3ccncc3F)CC[C@@H]12 returned HEK293 tox inactive, GPT2 inhibitor inactive, NPR1 antag inactive, Luciferase inh inactive and 3T3 cytotox inactive.
For COc1ccc(-c2nc(C(C)C)nc3c2CN([S+](=O)([O-])c2cccc(OC)c2)CC3)cc1 the results were HEK293 tox inconclusive, GPT2 inhibitor inactive, NPR1 antag inactive, Luciferase inh inactive and 3T3 cytotox inconclusive.
`COc1ccccc1Nc1ncc2c(n1)CN(C(=O)c1ccc(Oc3ccccc3)cc1)CCN2` gave HEK293 tox 35µM, GPT2 inhibitor inactive, NPR1 antag inactive, Luciferase inh inactive and 3T3 cytotox inconclusive.
Screening COc1ccc(-c2cccc(C(=O)N3CCC(NC(=O)c4c(C)noc4C)CC3)c2)nn1 returned HEK293 tox inactive and 3T3 cytotox inactive.
For COc1ccccc1-c1nc(C(=O)NC2CC2)n2ccncc12 the results were HEK293 tox inconclusive, GPT2 inhibitor inactive, NPR1 antag inactive, Luciferase inh inactive and 3T3 cytotox 56µM.
For CCNC(=O)c1coc(COc2ccc3c(c2)C(c2cccc(F)c2)N(C(=O)C(C)C)CC3)n1 (stereo not drawn) the results were HEK293 tox 39.8µM, GPT2 inhibitor inactive, NPR1 antag inactive, Luciferase inh inactive and 3T3 cytotox inconclusive.
CCc1nc2c(c(-c3ccc(O)cc3)n1)CN(Cc1cccc(C(F)(F)F)c1)CC2 was read as HEK293 tox inconclusive, GPT2 inhibitor inactive, NPR1 antag inactive, Luciferase inh inactive and 3T3 cytotox inconclusive.
COc1cccc(NC(=O)c2ccnc(-c3nnc4ccc(Nc5ccccc5)nn34)c2)c1 was read as HEK293 tox 40µM, GPT2 inhibitor inactive, NPR1 antag inactive, Luciferase inh inactive and 3T3 cytotox 35µM.
Screening CC(C)C[C@@H]1N[C@H](C(=O)NCc2ccc(C(F)(F)F)cc2)Cc2c[nH]c3cccc1c23 returned HEK293 tox 31.6µM, GPT2 inhibitor inactive, NPR1 antag inactive, Luciferase inh inactive and 3T3 cytotox 28.2µM.
For CC(C)N(C)C(=O)Cn1ncc(N(C)CCc2ccccc2)cc1=O the results were HEK293 tox inactive, GPT2 inhibitor inactive, NPR1 antag inactive, Luciferase inh inactive and 3T3 cytotox inactive.
`COc1ccc(CNC(=O)CC2CCCCN(C)C2=O)cc1` (stereo not drawn) gave HEK293 tox inactive, GPT2 inhibitor inactive and 3T3 cytotox inactive.
Screening O=C(Cc1cccc(Cl)c1)N1CCN(C(=O)c2nc3cccnc3n(CCc3ccccc3)c2=O)CC1 returned HEK293 tox inconclusive, GPT2 inhibitor inactive and 3T3 cytotox inconclusive.
For CCOC(=O)C1(Cc2ccccc2F)CCCN(C(=O)CCc2c[nH]c3ccccc23)C1 (stereo not drawn) the results were HEK293 tox 35µM, GPT2 inhibitor inactive, NPR1 antag inconclusive, Luciferase inh inactive and 3T3 cytotox inconclusive.
Screening Cc1ccc(C2=NC3(CCN(C(=O)c4cc(F)ccc4F)CC3)ON2)cc1 returned HEK293 tox inconclusive, GPT2 inhibitor inactive, NPR1 antag inactive, Luciferase inh inactive and 3T3 cytotox inconclusive.
Cc1ccccc1CC(=O)N1CCCN(c2cc(-c3ccc(Cl)cc3)[nH]n2)CC1 was read as HEK293 tox inconclusive, GPT2 inhibitor inconclusive, NPR1 antag inactive, Luciferase inh inactive and 3T3 cytotox inconclusive.
Screening CN1C[C@@H](NC(=O)CCC(=O)O)C[C@H]1c1nc(-c2ccc3ccccc3c2)no1 returned HEK293 tox inactive, GPT2 inhibitor inactive, NPR1 antag inactive, Luciferase inh 31.6µM and 3T3 cytotox inactive.
Screening COC(=O)N1CCC(C(=O)N2CCC(N3Cc4ccccc4C3=O)CC2)CC1 returned HEK293 tox inactive, GPT2 inhibitor inactive and 3T3 cytotox inactive.
`COc1ccc(C(=O)NC2CCN(Cc3cccc(-c4cccc(C)c4)c3)CC2)cc1` gave HEK293 tox 35µM, GPT2 inhibitor inactive and 3T3 cytotox inconclusive.
COc1ccc(NC(=O)C2CCc3nnc(CNC(=O)NC(C)(C)C)n32)cc1 (stereo not drawn) was read as HEK293 tox inactive, GPT2 inhibitor inactive and 3T3 cytotox inactive.
FC(F)(F)c1cccc(Nc2ncc(-c3cccnc3)c3c2OCC3)c1 was read as HEK293 tox inconclusive, GPT2 inhibitor inactive, NPR1 antag inactive, Luciferase inh inactive and 3T3 cytotox inconclusive.
`CCC1(N2CCN(S(=O)(=O)c3ccc(F)cc3F)CC2)CCN(C(=O)C(C)C)C1` (stereo not drawn) gave HEK293 tox inconclusive, GPT2 inhibitor inactive, NPR1 antag inactive, Luciferase inh inactive and 3T3 cytotox inactive.
`CN1c2cc(C(=O)Nc3ccc(C(N)=O)cc3)ccc2C(=O)N2CCCCCC21` (stereo not drawn) gave HEK293 tox inconclusive, GPT2 inhibitor inactive, NPR1 antag inactive, Luciferase inh inactive and 3T3 cytotox inconclusive.
For Cn1cc(CN2C[C@@H](F)[C@@H](OCc3nc4ccccc4[nH]3)C2)c2ccccc21 the results were HEK293 tox 100µM, GPT2 inhibitor inactive, NPR1 antag inactive, Luciferase inh inactive and 3T3 cytotox inconclusive.
CN(CC1CC1)C1CCOc2ccccc21 (stereo not drawn) was read as HEK293 tox inactive, GPT2 inhibitor inactive, NPR1 antag inactive, Luciferase inh inactive and 3T3 cytotox inactive.
CCOC(=O)c1ccc(NC(=O)N2Cc3[nH]cnc3C[C@H]2c2nc(-c3ccc(OC(F)(F)F)cc3)no2)cc1 was read as HEK293 tox inconclusive, GPT2 inhibitor inactive, NPR1 antag inactive, Luciferase inh inconclusive and 3T3 cytotox 25µM.
`Cc1ncc2n1C(=O)N(C1CCN(Cc3cccc(C(F)(F)F)c3)CC1)C2` gave HEK293 tox inconclusive, GPT2 inhibitor inactive, NPR1 antag inactive, Luciferase inh inactive and 3T3 cytotox inconclusive.
O=C1NC2(CCN(Cc3ccc(F)cc3)CC2)COc2ccccc21 was read as HEK293 tox 63.1µM, GPT2 inhibitor inactive, NPR1 antag inactive, Luciferase inh inactive and 3T3 cytotox inactive.
CCN1c2cc(C(=O)Nc3ccc(OC)cc3)ccc2C(=O)N2CCCCCC21 (stereo not drawn) was read as HEK293 tox inconclusive, GPT2 inhibitor inactive, NPR1 antag inactive, Luciferase inh inactive and 3T3 cytotox inconclusive.

Screening results: PubChem BioAssay, National Center for Advancing Translational Sciences (NCATS)
